# Pf apPOL block – Pf-apPOL DNA polymerase inhibition; Recombinant Pf-apPOL, molecular beacon fluorescence, 1.5 h; inhibition, % at 10 µM; hit rate 0.25% among 210,000
# mHTT CaM bind – mHTT-calmodulin interaction abrogation; P42858; AlphaScreen His-mHTT/GST-CaM binding, luminescence; inhibition, % at 15 µM; hit rate 3.6% among 190,000
# Numbers stand for hits; n = inactive; x = no result shown; ! = a repeat was not active. In the library only some 3.5% were active in any assay of this set; here they are far more common. Rule as the data show it: active = inhibition above about 50%; inactive = the rest.
SMILES,Pf apPOL block,mHTT CaM bind
O=C1C(=Cc2ccc(Br)o2)C(=O)c2ccccc21,n,77
O=C(c1cccs1)N1CCCC(c2ccnc(Nc3ccc(F)cc3)n2)C1 (centres undefined),n,n
OC(COCCC12CC3CC(CC(C3)C1)C2)CN1CCN(Cc2ccccc2)CC1 (centres undefined),n,56.6
N#Cc1nc(COc2ccccc2Cl)oc1N1CCCCC1,n,n
COc1cc(-c2c(C#N)c(N)nc3sc(C(N)=O)c(N)c23)cc(OC)c1OC,n,65.0
C=CCc1ccccc1OCC(O)CN1CCN(c2ccccc2F)CC1 (centres undefined),n,n
c1cncc(-c2n[nH]c(C3CCCN(Cc4cccs4)C3)n2)c1 (centres undefined),n,n
O=C1NN(c2cccc(Br)c2)C(=O)/C1=C/c1ccccc1,n,n
COc1ccc(-n2nc(C(=O)NCC(=O)O)c3ccccc3c2=O)cc1,n,n
CCN1c2ccccc2C(=O)NC12CCN(C(=O)NCc1ccc(F)cc1)CC2,n,n
CCCSc1nnc2c(n1)OC(c1ccco1)Nc1ccc(Br)cc1-2 (centres undefined),n,53.0
CCCCC[C@H](C)N1C[C@H](COCc2ccccc2)Oc2cc(N3CC[C@H](N(C)C)C3)ccc2S1(=O)=O,n,n
COc1ccc(Cl)cc1NC(=O)CSc1nccn1-c1cccc(C)c1C,n,56
O=C(c1ccoc1)N1CCC(Cc2nnc(-c3ccccc3)o2)CC1,n,n
COCC(C)NC(=O)c1cccc(OC)c1 (centres undefined),n,n
Cc1ccccc1CNC(=O)c1csc(-c2ccc(C)n2C)n1,n,82
O=C(c1ccccc1)N1CCc2nc3cc(-c4ccccc4Cl)[nH]n3c(=O)c2C1,n,n
COC(=O)c1cccc(C(=O)Nc2cc(C)cc(C)c2)n1,n,n
Cc1ccc(F)cc1S(=O)(=O)N1CCN(C)C(c2ccccc2)C1 (centres undefined),n,n
COc1ccc(-c2nc3cccnc3n2C2CCN(C(=O)c3cccs3)C2)cc1 (centres undefined),n,n
N#CC1=C(N)Oc2n[nH]c(-c3cccs3)c2C1c1cccc(F)c1 (centres undefined),n,n
COc1cc(NC(=O)c2sc3nc(C)nc(N4CCCCC4C)c3c2C)cc(OC)c1OC (centres undefined),n,n
Cc1ccc(C(=O)N2CCCn3nc(-c4cccs4)cc3C2)s1,n,n
O=C(Nc1ccccc1Cl)C1c2ccccc2Oc2ccccc21,n,n
Cc1csc2sc(C=NC(C#N)=C(N)C#N)c(C)c12,n,x
SMILES,Pf apPOL block,mHTT CaM bind
N#Cc1c2c(c(NCCN3CCOCC3)n3c1nc1ccccc13)CCCC2,n,n
Cc1ccccc1NC(=O)C1CC(Cl)=CCC1C(=O)O (centres undefined),64,n
Cc1cccc(C2CC(c3ccc(F)cc3)Nc3nc(N)nn32)c1 (centres undefined),n,n
COc1ccc(NC(=O)COc2ccccc2)c2ccccc12,74,n
Cc1ccc(-n2cc(C(=O)N3CCCC3)c3ccccc3c2=O)cc1C,n,n
COc1ccc2c(c1)=CC(=Cc1[nH]c(SC(C)=O)nc1O)C(=O)N=2,n,100
COc1ccccc1NC(=O)C1=C(C)Nc2nc3ccccc3n2C1c1cccc([N+](=O)[O-])c1 (centres undefined),n,n
O=C(c1cnccn1)N1CCN(c2cc(-n3cccn3)ncn2)CC1,n,n
FC(F)(F)c1cccc(N=Cc2c(-c3ccccc3)nc3n2CCS3)c1,n,x
COc1cccc2c1Oc1[nH]c(-c3ccc(OC)c(OC)c3OC)nc(=S)c1C2,n,n
COc1ccc(C(=O)N2CCC(CCOc3ccccc3)CC2)c(C)c1,n,59.8
CCOC(=O)c1c(-c2ccccc2)oc2c1cc(OC(=O)c1ccccc1OC)c1ccccc12,n,n
COc1ccccc1C1CC(c2ccc(Br)cc2)Nc2nc(N)nn21 (centres undefined),n,n
Cc1sc2nc(SCC(=O)c3ccc(O)c(O)c3)[nH]c(=O)c2c1C,n,68
Cc1cc2c(C(C)C)c(O)c(O)c(C=NCSN)c2c(O)c1-c1c(C)cc2c(C(C)C)c(O)c(O)c(C=NCSN)c2c1O,x,100
O=[N+]([O-])c1cc(Br)c2nsnc2c1N1CCOCC1,n,67!
Cc1nc2ccc(Cl)cn2c(=O)c1NC(=O)c1cccs1,n,n
COc1cc([N+](=O)[O-])ccc1-c1ccc(C(=O)Nc2ccc(N3CCCCC3)cc2)o1,n,50.6
Cc1ccc(S(=O)(=O)N2CCCC(C)(C(=O)NCc3ccc(F)cc3)C2)cc1 (centres undefined),n,n
COC(=O)Nc1ccc(S(=O)(=O)Nc2cc(C(C)C)c(O)c(C(C)C)c2)cc1,n,56.1
N#CC1=C(S)NC(O)(c2ccccc2)C([n+]2ccc3ccccc3c2)C1c1cccc(F)c1 (centres undefined),n,69
O=c1[nH]c2ccc(Cl)cc2c(-c2ccccc2)c1C1=NOC(c2ccc(F)cc2)C1 (centres undefined),n,100
O=C1CSC2(C(=O)Nc3ccccc32)N1c1ccc2c(c1)oc1ccccc12 (centres undefined),x,n
CCOc1ccc(-c2nnc(NC(=O)Cc3ccccc3)s2)cc1,n,n
CN(C)c1cccc(C(=O)N2CCC3(CC2)NC(=O)N(Cc2cccc(Cl)c2)C3=O)c1,n,n
SMILES,Pf apPOL block,mHTT CaM bind
COc1ccc(-c2csc(NC(=O)c3cccs3)n2)cc1,n,n
O=C1/C(=C/c2cc([N+](=O)[O-])ccc2O)Sc2ccccc21,n,73
O=C(Nc1ccccc1Cl)c1ncn[nH]1,n,n
Cc1ccc(CN2CCCC2c2cc(C)on2)c(C)c1 (centres undefined),n,n
Oc1c(Br)cc(Br)cc1C=Nc1ccc(F)cc1,x,n
COc1ccc(-c2cc3ccc(OCC(C)=O)cc3oc2=O)c(OC)c1,n,n
Cc1cc2c(c(=O)[nH]1)C(=O)O/C2=C\c1cccs1,n,n
CCc1ccc(CNC(=O)c2cc3ccncc3n2C)cc1,n,n
CCC(C)NC(=O)c1cnn2c(C)c(Cc3ccc(Cl)cc3)c(C)nc12 (centres undefined),n,n
Cc1cc2c(cc1C)NC(c1ccc(Cl)c(F)c1)C1=C(CC(C)(C)CC1=O)N2 (centres undefined),n,59.0
C[C@H](c1ccccc1)N1C[C@@H](COCc2ccccc2)Oc2cc(N3CC[C@@H](N(C)C)C3)ccc2S1(=O)=O,n,100.2
Cc1cccc(NCc2ccc3c(c2)OCO3)c1,n,n
COc1cccc(/C=C/C(=O)Nc2ccc3nc(N4CCOCC4)cc(C)c3c2)c1OC,n,n
Cc1ccccc1-c1ccc(=O)n(Cc2c(F)cccc2Cl)n1,n,n
O=c1/c(=C/c2ccccc2)sc2nc(-c3ccc(Cl)cc3)nn12,n,n
COc1ccc(C(CCN2CCCC(C)C2)c2c(OC)cc(OC)c3c2OC(=O)CC3c2cc(OC)c(OC)c(OC)c2)cc1 (centres undefined),n,53.6
COc1ccc(NC(=O)C2CC(=O)NC(=Nc3ccc(C)c(C)c3)S2)cc1 (centres undefined),n,n
COc1ccc(NC(=O)C2CC2)cc1OC,n,n
CN(C)S(=O)(=O)c1ccc(C(=O)N2CCN(c3ccc([N+](=O)[O-])cc3)CC2)cc1,n,n
COc1ccc(C(=O)Nc2nc3ccc(S(C)(=O)=O)cc3s2)cc1[N+](=O)[O-],n,n
FC(F)(F)c1cccc(N2CCN(C3=Cc4ccccc4CC3)CC2)c1,n,x
O=C(c1n[nH]c2ccccc12)N1CCc2nc3cc(-c4ccccc4Cl)[nH]n3c(=O)c2C1,n,89
O=C(CSc1nc2ccccc2s1)NC1CCCCC1,n,n
CCC(=O)NC(c1ccc(Cl)cc1)c1ccc2cccnc2c1O (centres undefined),n,100
COc1ccc(N2C(=O)CC(Sc3nc4ccccc4s3)C2=O)cc1 (centres undefined),n,n

# Source: PubChem BioAssay (University of Kansas High Throughput Screening Laboratory)
